According to PubChem BioAssay (EPA / NIEHS):
Several values for one entry are separate records, joined by “and”; a condition that tells them apart may be missing. Equal entries are not always repeated. The source holds several records for some structures; these can differ, active in one and inactive in another. Activity calls are given as the source filed them. Rule for the calls: active = hit-call score of the fitted dose curve at least 0.9, where 1 is the maximum; inactive = score below 0.9.

Key:
[1] = read-out: Macrophage colony-stimulating factor (MCSF), CSF1 (gene 1435); assay: BSK_LPS_MCSF: BioMAP Diversity Plus: LPS Assay for Macrophage colony-stimulating factor (MCSF) Biomarker Activity (AID 2283083); details: primary human HUVEC with PBMC; actives raise or lower the signal
Method in brief: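 Bidirectional fit versus DMSO of ELISA-measured M-CSF in co-cultured human umbilical vein endothelial cells and PBMC, sampled 24 h after dosing.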

[2] = read-out: Tissue Factor, F3 (gene 2152); assay: BSK_LPS_TissueFactor: BioMAP Diversity Plus: LPS Assay for Tissue Factor Biomarker Activity (AID 2283084); details: primary human HUVEC with PBMC; actives raise or lower the signal
Method in brief: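 Read-out: CD142 ELISA, 24 h. System: LPS-driven human endothelial/PBMC co-culture. Analysis: up- or down-signal fitted against DMSO.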

[3] = read-out: Tumor necrosis factor (Homo sapiens) (UniProt P01375); assay: BSK_LPS_TNFa: BioMAP Diversity Plus: LPS Assay for Tumour Necrosis Factor alpha (TNFa) Biomarker Activity (AID 2283085); details: primary human HUVEC with PBMC; actives raise or lower the signal;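 for AC50: TNFa protein level quantified by ELISA in the co-culture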
Method in brief: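 TNFa was quantified by ELISA in LPS-activated co-cultures of human endothelial cells and PBMC, 24 h post-dosing. Both increases and decreases versus DMSO were fitted.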

[4] = read-out: CD38, CD38 (gene 952); assay: BSK_SAg_CD38: BioMAP Diversity Plus: SAg Assay for CD38 Biomarker Activity (AID 2283087); details: primary human HUVEC with PBMC; actives raise or lower the signal
Method in brief: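 CD38 quantified by ELISA (fluorescence) in a superantigen-activated endothelial cell–PBMC co-culture at 24 h post-dose. Activity fitted in both directions relative to DMSO; parallel SRB and Alamar Blue cytotoxicity read-outs.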

[5] = read-out: CD40, CD40 (gene 958); assay: BSK_SAg_CD40: BioMAP Diversity Plus: SAg Assay for CD40 Biomarker Activity (AID 2283088); details: primary human HUVEC with PBMC; actives raise or lower the signal
Method in brief: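 Endpoint derived by fitting increases or decreases versus DMSO controls. CD40 is detected by fluorescence ELISA in a human vascular co-culture of endothelium and PBMC at 24 h.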

[6] = read-out: CD69, CD69 (gene 969); assay: BSK_SAg_CD69: BioMAP Diversity Plus: SAg Assay for CD69 Biomarker Activity (AID 2283089); details: primary human HUVEC with PBMC; actives raise or lower the signal;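 for AC50: cell surface CD69 protein quantified by ELISA with fluorescence detection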
Method in brief: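 Values derive from bidirectional fitting relative to DMSO vehicle. Cells: umbilical vein endothelium plus peripheral blood mononuclear cells, treated 24 h before fluorescent ELISA for CD69.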

[7] = read-out: Monocyte Chemoattractant Protein-1 (MCP1), CCL2 (gene 6347); assay: BSK_SAg_MCP1: BioMAP Diversity Plus: SAg Assay for Monocyte Chemoattractant Protein-1 (MCP1) Biomarker Activity (AID 2283090); details: primary human HUVEC with PBMC; actives raise or lower the signal
Method in brief: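 Values derive from bidirectional fitting of ELISA-measured MCP1 against DMSO controls. Readings were taken 24 h after dosing human vascular endothelial cells co-cultured with peripheral blood mononuclear cells under superantigen stimulation.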

[8] = read-out: E-selectin (Homo sapiens) (UniProt P16581); assay: BSK_SAg_Eselectin: BioMAP Diversity Plus: SAg Assay for Eselectin Biomarker Activity (AID 2283091); details: primary human HUVEC with PBMC; actives raise or lower the signal
Method in brief: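 Endpoint values derive from bidirectional fitting relative to DMSO, using ELISA-measured E-selectin in a human vascular co-culture (umbilical vein endothelium plus PBMC) sampled 24 h after dosing.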

[9] = read-out: Monokine induced gamma interferon (MIG), CXCL9 (gene 4283); assay: BSK_SAg_MIG: BioMAP Diversity Plus: SAg Assay for Monokine induced gamma interferon (MIG) Biomarker Activity (AID 2283092); details: primary human HUVEC with PBMC; actives raise or lower the signal
Method in brief: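 Values reflect bidirectional fitting of ELISA-measured MIG against DMSO vehicle, taken 24 h after dosing of a co-culture of human umbilical vein endothelial cells and peripheral blood mononuclear cells.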

[10] = BSK_SAg_PBMCCytotoxicity: PBMC Cytotoxicity Assessment in the BioMAP Diversity Plus: SAg Assay (AID 2283093); details: primary human HUVEC with PBMC;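 note: PBMC viability measured as Alamar Blue reduction fluorescence at 546/580 nm; fitted both ways against DMSO so a hit may be loss or gain of signal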;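 for AC50: PBMC superantigen activated with SEB plus TSST-1 one hour after compound addition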
Method in brief: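 Alamar Blue reduction (6 h, 546/580 nm) reports PBMC cytotoxicity after 90 h superantigen activation (SEB, TSST-1; 20 ng/mL final each) with 1 h compound pre-treatment. Gain or loss of signal fitted versus DMSO.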

[11] = read-out: Interleukin-8 (IL8), CXCL8 (gene 3576); assay: BSK_SAg_IL8: BioMAP Diversity Plus: SAg Assay for Interleukin-8 (IL8) Biomarker Activity (AID 2283094); details: primary human HUVEC with PBMC; actives raise or lower the signal
Method in brief: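 ELISA readout of IL-8 from a superantigen-activated endothelial/PBMC primary human co-culture, taken 24 h post-dosing and fitted in both directions against DMSO; parallel SRB total-protein staining flags overt cytotoxicity.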

[12] = BSK_SAg_SRB: Viability Assessment in the BioMAP Diversity Plus: SAg Assay (AID 2283096); details: primary human HUVEC with PBMC;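 note: cells read one day after compound addition; hits may be either gain or loss of signal compared with DMSO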
Method in brief: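 This overt-cytotoxicity endpoint quantifies protein in human endothelial/PBMC co-cultures at 24 h using SRB absorbance (560 nm) after trichloroacetic acid fixation. Values reflect signal change from the DMSO negative control, fitted bidirectionally.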

[13] = read-out: Vascular cell adhesion molecule 1 (VCAM1), VCAM1 (gene 7412); assay: BSK_LPS_VCAM1: BioMAP Diversity Plus: LPS Assay for Vascular cell adhesion molecule 1 (VCAM1) Biomarker Activity (AID 2283086); details: primary human HUVEC with PBMC; actives raise or lower the signal
Method in brief: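 VCAM-1 quantified by ELISA in an LPS-activated co-culture of human endothelial cells and peripheral blood mononuclear cells, read 24 h post-treatment. Fitted in both directions versus DMSO; parallel SRB staining flags overt cytotoxicity.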

[14] = BSK_SAg_Proliferation: Cell Proliferation Assessment in the BioMAP Diversity Plus: SAg Assay (AID 2283095); details: primary human HUVEC with PBMC;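 note: relative cell number as total protein by SRB absorbance in sub-confluent culture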
Method in brief: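 Relative cell number in the endothelial cell/PBMC co-culture was quantified at 96 h by SRB staining (0.1% SRB, 10% TCA fixation, read at 560 nm). Curves were fitted in both directions relative to DMSO baseline.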

Measured: AC50

Sequence of Tumor necrosis factor (Homo sapiens) (P01375 whole entry, looked up): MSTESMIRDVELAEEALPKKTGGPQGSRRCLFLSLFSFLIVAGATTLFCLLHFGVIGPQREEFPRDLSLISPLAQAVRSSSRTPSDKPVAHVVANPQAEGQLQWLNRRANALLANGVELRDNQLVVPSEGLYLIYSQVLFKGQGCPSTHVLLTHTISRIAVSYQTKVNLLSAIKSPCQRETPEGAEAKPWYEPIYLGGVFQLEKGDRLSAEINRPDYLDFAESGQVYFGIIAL
Sequence of E-selectin (Homo sapiens) (P16581 whole entry, looked up): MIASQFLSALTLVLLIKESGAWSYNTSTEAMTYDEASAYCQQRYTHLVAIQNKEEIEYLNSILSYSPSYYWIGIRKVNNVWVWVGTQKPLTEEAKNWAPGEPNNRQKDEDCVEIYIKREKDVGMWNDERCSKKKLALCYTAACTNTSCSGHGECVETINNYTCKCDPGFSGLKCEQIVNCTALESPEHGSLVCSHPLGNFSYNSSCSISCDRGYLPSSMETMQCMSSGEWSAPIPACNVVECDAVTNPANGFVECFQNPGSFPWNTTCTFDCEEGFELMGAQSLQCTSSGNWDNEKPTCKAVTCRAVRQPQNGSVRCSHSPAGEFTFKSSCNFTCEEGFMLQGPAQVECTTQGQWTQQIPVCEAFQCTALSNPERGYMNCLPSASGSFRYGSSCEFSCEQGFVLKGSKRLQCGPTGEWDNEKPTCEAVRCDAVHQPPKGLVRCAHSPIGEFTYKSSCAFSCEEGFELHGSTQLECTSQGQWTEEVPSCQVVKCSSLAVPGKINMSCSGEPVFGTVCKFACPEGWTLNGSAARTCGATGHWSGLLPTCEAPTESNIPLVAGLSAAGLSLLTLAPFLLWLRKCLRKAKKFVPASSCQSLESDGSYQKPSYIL

OCCN1CN(CCO)CN(CCO)C1
active: [1] 25.7 µM | [2] 20 µM | [3] 36.6 µM | [4] 31.6 µM | [5] 31.1 µM | [6] 38.7 µM | [7] 20 µM | [8] 20 µM | [9] 33.1 µM | [10] 27 µM | [11] 13.1 µM | [12] 33.4 µM

O=S(=O)(O)C(F)(F)C(F)(F)C(F)(F)C(F)(F)C(F)(F)C(F)(F)C(F)(F)C(F)(F)C(F)(F)C(F)(F)F
inactive: [1] | [2] | [4] | [7] | [8] | [9] | [10] | [11] | [12]
active: [2] 13.3 µM | [3] 8.87 µM and 13.3 µM | [5] 13.3 µM and 7.42 µM | [7] 8.67 µM | [8] 7.15 µM | [12] 13.2 µM

C[C@]12CC[C@@H]3c4ccc(O)cc4CC[C@H]3[C@@H]1C[C@@H](O)[C@@H]2O
inactive: [1] | [2] | [3] | [13] | [4] | [5] | [7] | [8] | [9] | [10] | [11] | [14] | [12]

COC1=CC(=O)C[C@@H](C)[C@]12Oc1c(Cl)c(OC)cc(OC)c1C2=O
inactive: [1] | [2] | [3] | [13] | [4] | [5] | [7] | [8] | [9] | [10] | [11] | [14] | [12]

O=C(O)CCC(F)(F)C(F)(F)C(F)(F)C(F)(F)C(F)(F)F
inactive: [1] | [2] | [3] | [13] | [4] | [5] | [7] | [8] | [9] | [10] | [11] | [14] | [12]

CCCCC(CC)C(=O)OCCOCCOCCOCCOC(=O)C(CC)CCCC (stereo not given)
inactive: [2] | [3] | [4] | [5] | [6] | [7] | [8] | [9] | [10] | [11] | [12]
active: [1] 20 µM

C=COC(=O)C(C)(C)CCCCCC
active: [1] 32.4 µM | [2] 32.5 µM | [3] 0.371 µM | [5] 4.12 µM | [6] 20 µM | [7] 31.1 µM | [8] 32.2 µM | [10] 36.8 µM | [12] 36.1 µM
inactive: [4] | [9] | [11]

Cc1cccc2c1ccc1ccccc12
inactive: [1] | [3] | [4] | [5] | [6] | [7] | [8] | [9] | [10] | [11] | [12]
active: [2] 3.97 µM

O=C(O)CCC(F)(F)C(F)(F)C(F)(F)C(F)(F)C(F)(F)C(F)(F)F
inactive: [1] | [2] | [3] | [13] | [4] | [5] | [6] | [7] | [8] | [9] | [10] | [11] | [12]

OCC(CO)(CBr)CBr
inactive: [1] | [2] | [3] | [4] | [5] | [6] | [7] | [8] | [9] | [10] | [11] | [12]

CCCCC=O
inactive: [1] | [2] | [3] | [4] | [5] | [6] | [7] | [8] | [9] | [10] | [11] | [12]

O=C(NCc1ncc(C(F)(F)F)cc1Cl)c1c(Cl)cccc1Cl
inactive: [1] | [2] | [3] | [4] | [5] | [6] | [7] | [8] | [9] | [10] | [11] | [12]

O=P(O)(O)CCC(F)(F)C(F)(F)C(F)(F)C(F)(F)C(F)(F)C(F)(F)C(F)(F)C(F)(F)F
active: [1] 27.7 µM and 30 µM | [4] 30 µM | [5] 30 µM | [12] 25.1 µM and 38.3 µM
inactive: [2] | [3] | [4] | [5] | [7] | [8] | [9] | [10] | [11]

O=C1OC2(c3ccccc31)c1cc(I)c(O)c(I)c1Oc1c2cc(I)c(O)c1I
active: [1] 6.69 µM | [2] 19.8 µM | [13] 9.02 µM | [4] 7.06 µM | [5] 12 µM | [7] 10.2 µM
inactive: [3] | [9] | [10] | [11] | [12]
